# Experimental data from the supplement of paper PMC3334620.
# Over roughly 33,000 sequences, “E-score (-0.5 to 0.5)” has its median near -0.017; the highest 2% begin near 0.3. Many of the other results were omitted from the sample, so the highest values are more common in it than they were.
# Molecular target: T1, Sut1 (UniProt P53032)
# T1 sequence: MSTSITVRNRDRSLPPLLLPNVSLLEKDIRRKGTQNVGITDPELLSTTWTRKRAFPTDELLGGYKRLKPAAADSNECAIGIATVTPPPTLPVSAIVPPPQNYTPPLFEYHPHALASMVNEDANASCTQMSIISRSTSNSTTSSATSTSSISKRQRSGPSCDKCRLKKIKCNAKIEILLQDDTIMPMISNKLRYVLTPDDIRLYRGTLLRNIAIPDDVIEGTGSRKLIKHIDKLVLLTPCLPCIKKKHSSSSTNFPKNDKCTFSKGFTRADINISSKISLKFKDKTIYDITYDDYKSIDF
# Test: PBM E-score (8-mer binding enrichment) (E-score (-0.5 to 0.5)); higher = stronger / more preferred TF binding
# Details: protein concentration: 200 nM; construct: GST-full length
# In short: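 Bound GST-tagged yeast transcription factors, applied at about 100-200 nM to double-stranded universal all-10-mer Agilent arrays, were detected with fluorescent anti-GST. Scans were normalised with masliner. A modified Wilcoxon-Mann-Whitney statistic, the E-score, was assigned to each ungapped eight-base word pooled with its reverse complement by the Universal PBM Analysis Suite.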
row,Sequence,PBM E-score
1,GCGACCGC,-0.23
2,AGTGCATG,-0.0963
3,CCCATATC,-0.043
4,ACTCCGAT,0.491
5,AGCCGGAC,0.342
6,AAAACTCC,0.356
7,CCTTCCGA,0.134
8,ATCCGGTC,-0.00108
9,AGAACTAC,0.0481
10,CCATCAGA,-0.213
11,ATATACAA,0.256
12,ATTCGTAC,0.154
13,TAACTGCA,0.0867
14,GCCGGCAA,0.144
15,CAGCGGGG,-0.149
16,ATTAGATC,0.0421
17,TTCGGAAA,0.252
18,CCGGGTTC,-0.0363
19,GGTCGGAC,0.259
20,CGGGGTTC,0.398
21,ACAACTCC,0.431
22,CCACGGAG,0.365
23,ACAGCAAA,0.127
24,GAAAAATA,0.306
25,AAGAGTTA,0.12

row,Sequence,PBM E-score
1,CGATGTCC,0.164
2,TTACGTAA,-0.0108
3,CTTGAAAA,0.0874
4,AGTGGCAT,-0.231
5,TACTAATA,0.181
6,ACGGAGTC,0.46
7,AGGTCCGA,0.457
8,AACACTCC,0.256
9,AGTTTATA,0.335
10,GTTTCAAA,0.212
11,ACCGGCGA,-0.0414
12,CCGGAACA,0.304
13,ATTCTCCG,0.409
14,GCGGCCGA,-0.139
15,GAGAATGC,0.0169
16,CTGAGCGA,-0.162
17,AGTTAATC,0.16
18,AGGGCAGA,-0.348
19,CTATATAC,0.287
20,AGGGGGTA,-0.323
21,TAGTTAGA,0.169
22,AAACCTTA,0.203
23,ATGATTTA,0.222
24,ATCCTCCA,-0.0869
25,GATACGGC,-0.104

row,Sequence,PBM E-score
1,TACGCGTA,-0.0808
2,TAATATGA,0.315
3,CCTCCCTA,-0.367
4,CATATAAA,0.15
5,CTCTCGCC,-0.182
6,CACTCCGA,0.471
7,AAATTACT,0.234
8,TAGCGTCA,-0.116
9,CCCCGGAA,0.216
10,GCCCCGGA,0.29
11,ACACTCCT,-0.0674
12,AATAATAG,0.157
13,GGAACCTA,-0.00606
14,TAATTAGA,0.218
15,CACGGACA,0.153
16,AATTTCTA,0.285
17,ACTTATAT,0.325
18,CGTAAGAC,-0.071
19,CGCGCACC,-0.0354
20,CACCGGCG,0.117
21,AGACTTTA,-0.111
22,ACGGAAAG,0.25
23,ATTCTCCA,-0.0299
24,AACGGAGC,0.231
25,ATCGGAAA,0.302

row,Sequence,PBM E-score
1,CGTTCACA,0.0405
2,ATGATTTC,0.299
3,AGGTCCGG,0.461
4,ACCCTATC,0.0201
5,ACTGCTTA,0.0551
6,GAGTGGTA,-0.0154
7,ACCTCCGT,0.165
8,GTGTCCGA,0.149
9,GCGGAGCC,0.113
10,GTCATAGA,-0.0539
11,AAAACTAA,0.353
12,AAACAGTC,-0.179
13,TACAAATA,0.303
14,AGCTAGGC,-0.232
15,GGCCAGCA,-0.168
16,ATTACTCA,0.162
17,AAATGATA,0.337
18,CAGGAGTA,-0.157
19,GACTCGGA,0.33
20,CGTTGCAG,-0.136
21,CAAATTAA,0.189
22,CAATCTCG,-0.097
23,CTCCGTGC,0.321
24,GTTTAGTA,0.208
25,GCTCGCAA,-0.101

row,Sequence,PBM E-score
1,CACCCGGA,0.251
2,CCAAAAGG,-0.0868
3,AGAGTAGA,0.163
4,AATTTATA,0.276
5,CTATCCAA,0.057
6,ACCGAAGA,0.222
7,ACCATGAG,-0.166
8,ATTTCCGG,0.325
9,AGCGCACC,-0.0534
10,CATGTCTC,-0.0334
11,CTTTCAAA,0.302
12,ACCTCTCG,-0.047
13,ACTAAAAC,0.159
14,ACCCGGAC,0.323
15,ACCTTCGG,0.147
16,GCCCGGGC,-0.0214
17,TAAACTAA,0.323
18,AACCCCGG,0.438
19,CTTGAGAA,-0.0815
20,GTACGGAA,0.22
21,GACTATGC,0.0066
22,CTTGGGGC,-0.245
23,TCTCTGAA,-0.135
24,GAATAAAA,0.242
25,CGCAACCC,0.023

row,Sequence,PBM E-score
1,CTTATTTC,0.207
2,TCATATAA,0.121
3,CAGATGGG,-0.192
4,ACAATTTC,0.0702
5,GGGTTAAC,0.0764
6,CAGAAGAC,-0.17
7,ATAAACTG,0.047
8,AGCTCCGA,0.464
9,CAACCGGC,-0.0694
10,CCCGGAGG,0.0148
11,CTCCGATC,0.38
12,AGCTATAG,-0.136
13,CACCGTAA,0.0107
14,AAAAATAA,0.326
15,TAAACGTA,0.131
16,ATATTAAA,0.37
17,CGCCGTTC,-0.157
18,ACATACTA,0.15
19,CGGATCAA,0.16
20,TTCCGGAA,0.395
21,CCAGGATC,-0.201
22,TCACGGAA,0.238
23,CCGACCCA,0.0491
24,GCTCGATA,-0.105
25,GCCTCGGA,0.198

row,Sequence,PBM E-score
1,GTAAACGA,-0.0179
2,ATATCCAA,0.158
3,CGTTATAA,0.135
4,AGACCAAG,0.186
5,CAATTCCG,0.305
6,CTGAATTC,-0.102
7,GATACAAA,0.112
8,ATCTCGGG,0.0127
9,AGTCAGCA,-0.0199
10,AGTCGGAC,0.337
11,CGACTTAA,0.00564
12,AATGTGCT,0.0947
13,CCAAGGGG,-0.143
14,ACATCAAT,0.201
15,GTCCTACA,-0.0165
16,TAAATAAA,0.247
17,GCGACTAA,-0.0293
18,CTCTATAA,0.186
19,ATCATACG,0.157
20,CAGCAAAG,-0.0349
21,ATTTTTAA,0.249
22,ACTCGCTA,0.0713
23,TACGGAAA,0.278
24,TCTCCGAA,0.446
25,CATAACGC,-0.00576

row,Sequence,PBM E-score
1,AGGATCGG,-0.00265
2,AATCGCCA,-0.0545
3,AAATGATG,0.16
4,AACCGGAG,0.43
5,CAAACTCC,0.356
6,ACTTCAAG,0.0849
7,GAAACAAC,0.107
8,CCTCGGAA,0.215
9,CGTCGGAG,0.422
10,AAAACTTG,0.143
11,TAATAAAA,0.332
12,GATAATAA,0.234
13,CAAAGAAA,0.115
14,TCGGTGAA,0.0263
15,ATTTTCCG,0.4
16,ATTTGCTC,0.141
17,TCGGCCGA,0.323
18,CAAGGGGA,-0.185
19,TATATACA,0.316
20,CATCTGCG,-0.0835
21,AAGGCTAA,0.0404
22,GTAGACAA,0.157
23,CTACTATA,0.281
24,ACCGGACG,0.114
25,CTTGGAGA,-0.00672

row,Sequence,PBM E-score
1,ACCCTCTA,-0.245
2,AGAGTTCA,-0.0646
3,CCGCGGAG,0.308
4,GATGCTAA,0.0485
5,AGGCTGTG,-0.0562
6,GCTTCGAC,-0.218
7,GGACATCA,0.3
8,ATTCCGGC,0.177
9,ACTCCTGC,0.0597
10,ATTTTGTA,0.318
11,ACAGCGTG,-0.171
12,GTTCCGCA,0.0832
13,GCGCTTGA,0.0596
14,GTCCCAAC,-0.138
15,CATAGGGA,-0.0219
16,CCGATTGC,0.109
17,ATGACTGC,0.00267
18,ATCCGAAT,0.32
19,ACTACAAC,0.266
